According to PubChem BioAssay (Tox21):
Records with an inconclusive call do not appear. Activity calls are given as the source filed them. Unless noted, the call rests on the fitted dose curve; in most records, active means well fitted curve in the direction sought with a large enough effect in the repeat runs; inconclusive means weak or mixed curves; inactive means no such curve, though single readings can be large; an effect the other way counts as inactive or inconclusive.

Experiments:
[1] = qHTS assay to identify small molecule antagonists of the estrogen receptor alpha (ER-alpha) signaling pathway using the BG1 cell line in the presence of 0.1 nM 17-beta-estradiol - cell viability counter screen (AID 1259241); further: nearly all actives have a fitted effect of over 40% in size
Procedure, shortened: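 Live-cell protease activity (CellTiter-Fluor fluorescence, 30 min) was read in the same wells after VM7Luc4E2 cells had been exposed to compounds with 0.1 nM 17beta-estradiol for 22 hr at 37C.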

[2] = qHTS assay to identify small molecule antagonists of the androgen receptor (AR) signaling pathway using the MDA cell line in the presence of 0.5 nM R1881 - cell viability counter screen (AID 1259242); further: nearly all actives have a fitted effect of over 45% in size
Procedure, shortened: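 Counter screen for cytotoxicity run in the same wells as the AR antagonist reporter screen: MDA-kb2 cells were treated 16 hr with test compounds and 0.5 nM R1881, then live-cell protease activity was measured by fluorescence.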

[3] = target: Estrogen receptor (Homo sapiens) (UniProt P03372); assay: qHTS assay to identify small molecule antagonists of the estrogen receptor alpha (ER-alpha) signaling pathway using the BG1 cell line in the presence of 0.1 nM 17-beta-estradiol (AID 1259244); further: nearly all actives have a fitted effect of over 50% in size
Procedure, shortened: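 Cells: VM7Luc4E2, endogenous ER-alpha, 4x ERE-luc stable. Pre-culture 5 d, phenol red-free, charcoal-stripped FBS. Plated 24 h, compound + E2 0.1 nM final, 22 h 37C/5% CO2. Readout ONE-Glo luminescence.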

[4] = qHTS assay to identify small molecule HDAC inhibitors (AID 1259364); further: top concentration of the series differs between compounds; nearly all actives have a fitted effect of over 45% in size
Procedure, shortened: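 Luminescence from a cell-permeant luminogenic class I/II HDAC substrate reports endogenous deacetylase activity in intact HCT-116 cells treated with compounds for 2 h.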

[5] = qHTS assay to identify small molecule HDAC inhibitors - cell viability counter screen (AID 1259365); further: series mostly up to about 92 µM; nearly all actives have a fitted effect of over 50% in size
Procedure, shortened: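 HCT-116 (wild type), 1,500 cells/well, overnight 37C/5% CO2; compound in DMSO 2hr; CellTiter-Glo 30min RT; luminescence read.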

[6] = qHTS assay to identify small molecule antagonists of the sonic hedgehog signaling (Shh) pathway - cell viability counter screen (AID 1259367); further: nearly all actives have a fitted effect of over 55% in size
Procedure, shortened: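 Using CellTiter-Fluor, viability of Gli1-Luc reporter 3T3 cells is read by fluorescence in the wells used for the Shh luciferase assay. Treatment lasts 23 hr with conditioned medium, then reagent 1 hr at 37C.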

[7] = qHTS assay to identify small molecule agonists of the sonic hedgehog signaling (Shh) pathway (AID 1259368; calls by dose curve;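 further: NIH/3T3-derived 3T3Gli1-Luc cells carrying a stable Gli1-driven firefly luciferase reporter; series mostly up to about 92 µM; nearly all actives have a fitted effect of over 15% in size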)
Procedure, shortened: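 3T3Gli1-Luc (NIH/3T3 clone, stable Gli1-Luc); 4 hr pre-incubation, then cpd in DMSO 24 hr, 37 C/5% CO2; luciferase reagent 30 min RT; luminescence.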

[8] = qHTS assay to identify small molecule agonists of the sonic hedgehog signaling (Shh) pathway - cell viability counter screen (AID 1259366); further: nearly all actives have a fitted effect of over 50% in size
Procedure, shortened: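 CellTiter-Fluor fluorescence read-out, 1 hr at 37C, added after 23hr compound exposure. Cells: 3T3 Gli1-Luc, an NIH/3T3 clone with stably integrated Gli1-Luc reporter, plated 4hr before compound.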

[9] = qHTS assay to identify small molecule phospholipidosis (PLD) inducers (AID 1259344; active means well fitted curve in the direction sought with a large enough effect; an effect the other way counts as inactive or inconclusive)
Procedure, shortened: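 Fluorescent phospholipid staining (LipidTOX Red) measured by automated microscopy in fixed HepG2 cells after 24 h treatment; nuclei counterstained with Hoechst 33342; amiodarone as reference inducer.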
On the % scale 0 is the no-effect control and ±100 the full control effect.

Chain of Estrogen receptor (Homo sapiens) (P03372 whole entry, looked up): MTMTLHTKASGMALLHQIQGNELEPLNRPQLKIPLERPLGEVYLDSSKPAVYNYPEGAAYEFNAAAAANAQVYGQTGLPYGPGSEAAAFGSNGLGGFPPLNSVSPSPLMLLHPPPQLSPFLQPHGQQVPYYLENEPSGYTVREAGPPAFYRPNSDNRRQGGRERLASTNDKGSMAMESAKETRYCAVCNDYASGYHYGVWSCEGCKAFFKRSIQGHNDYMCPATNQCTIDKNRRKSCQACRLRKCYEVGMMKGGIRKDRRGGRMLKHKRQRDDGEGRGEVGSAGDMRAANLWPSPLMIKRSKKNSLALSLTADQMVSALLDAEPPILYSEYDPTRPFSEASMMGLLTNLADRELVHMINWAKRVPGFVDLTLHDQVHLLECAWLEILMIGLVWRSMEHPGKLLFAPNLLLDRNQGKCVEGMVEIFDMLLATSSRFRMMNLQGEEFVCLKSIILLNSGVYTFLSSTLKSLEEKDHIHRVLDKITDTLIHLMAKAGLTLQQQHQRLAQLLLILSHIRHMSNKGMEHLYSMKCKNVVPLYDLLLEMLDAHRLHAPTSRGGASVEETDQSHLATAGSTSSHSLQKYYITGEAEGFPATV

O=P(O)(OCc1ccccc1)OCc1ccccc1
inactive: Potency [1] | Potency [2] | Potency [3] | Potency [4] | Potency [5] | Potency [6] | outcome [7]

CCNc1cc(O)ccc1C
inactive: Potency [1] | Potency [2] | Potency [3] | Potency [4] | Potency [5] | outcome [7]

CC1=CCCC(C)(C)C12CCC(C)O2 (stereo not drawn)
inactive: Potency [1] | Potency [2] | Potency [4] | Potency [5] | Potency [8] | Potency [6] | outcome [7]

Nc1ncn([C@H]2C[C@H](O)[C@@H](CO)O2)c(=O)n1
inactive: Potency [1] | Potency [2] | Potency [9] | Potency [4] | Potency [5] | Potency [8] | Potency [6] | outcome [7]

CCCCOC(=O)CCCCCCCC(=O)OCCCC
inactive: Potency [1] | Potency [2] | Potency [4] | Potency [5] | Potency [8] | Potency [6] | outcome [7]

C#C[C@]1(O)CC[C@H]2[C@@H]3CCc4cc(OC5CCCC5)ccc4[C@H]3CC[C@@]21C
inactive: Potency [1] | Potency [2] | Potency [9] | Potency [4] | Potency [5] | Potency [8] | Potency [6] | outcome [7]

OC(C#CCN1CCCC1)(c1ccccc1)c1ccccc1
inactive: Potency [1] | Potency [2] | Potency [9] | Potency [4] | Potency [5] | Potency [8] | outcome [7]

CC(C)C[C@H]1C(=O)N2CCC[C@H]2[C@]2(O)O[C@](NC(=O)[C@@H]3C=C4c5cccc6[nH]c(Br)c(c56)C[C@H]4N(C)C3)(C(C)C)C(=O)N12
inactive: Potency [1] | Potency [2] | Potency [9] | Potency [4] | Potency [5] | outcome [7]

CCCCC/C=C\C/C=C\CCCCCCCC(=O)NC(C)c1ccccc1 (stereo not drawn)
inactive: Potency [1] | Potency [2] | PLD induction [9] -2.94% [at 7.66 µM] | Potency [4] | Potency [5] | outcome [7]

Nc1ccccc1S(=O)(=O)c1ccccc1
inactive: Potency [1] | Potency [2] | Potency [4] | Potency [5] | Potency [8] | Potency [6] | outcome [7]

Clc1ccc2c(c1)CCc1cccnc1C2=C1CCNCC1
inactive: Potency [1] | Potency [2] | Potency [3] | Potency [4] | Potency [5] | outcome [7]

C/C=C(/C(=C/C)c1ccc(OC(C)=O)cc1)c1ccc(OC(C)=O)cc1
inactive: Potency [1] | Potency [2] | Potency [3] | Potency [4] | Potency [5] | Potency [6] | outcome [7]

CN(C)CCN(Cc1ccc(Cl)cc1)c1ccccn1
inactive: Potency [1] | Potency [2] | PLD induction [9] -3.78% [at 0.137 µM] | Potency [4] | Potency [5] | Potency [6] | outcome [7]

CC(=O)[O][Al][O]C(C)=O
inactive: Potency [1] | Potency [2] | Potency [9] | Potency [4] | Potency [5] | Potency [6] | outcome [7]

CO[C@@H]1[C@H](OC(=O)/C=C/C=C/C=C/C=C/C(=O)O)CC[C@]2(CO2)[C@H]1[C@@]1(C)O[C@@H]1CC=C(C)C
inactive: Potency [1] | Potency [2] | Potency [9] | Potency [4] | Potency [5] | Potency [8] | Potency [6] | outcome [7]

O=C(NCCO[N+](=O)[O-])c1cccnc1
inactive: Potency [1] | Potency [2] | Potency [9] | Potency [4] | Potency [5] | Potency [8] | Potency [6] | outcome [7]

CCCCc1ncc(/C=C(\Cc2cccs2)C(=O)O)n1Cc1ccc(C(=O)O)cc1
inactive: Potency [1] | Potency [2] | Potency [9] | Potency [4] | Potency [5] | Potency [8] | Potency [6] | outcome [7]

Cc1cccc(C)c1NC(=O)CN(CC(=O)O)CC(=O)O
inactive: Potency [1] | Potency [2] | Potency [9] | Potency [4] | Potency [5] | Potency [8] | Potency [6] | outcome [7]

COc1ccc(C)cc1[N+](=O)[O-]
inactive: Potency [1] | Potency [2] | Potency [4] | Potency [5] | Potency [8] | Potency [6] | outcome [7]

Clc1ccc(Cn2c(CN3CCCC3)nc3ccccc32)cc1
inactive: Potency [1] | Potency [2] | Potency [9] | Potency [4] | Potency [5] | Potency [8] | Potency [6] | outcome [7]

CC(C)(COC(=O)c1ccccc1)COC(=O)c1ccccc1
inactive: Potency [1] | Potency [2] | Potency [4] | Potency [5] | Potency [6] | outcome [7]

CCCNCC(O)COc1ccccc1C(=O)CCc1ccccc1 (stereo not drawn)
inactive: Potency [1] | Potency [2] | Potency [4] | Potency [5] | Potency [6] | outcome [7]

Nc1cc(C(=O)O)c(O)c(S(=O)(=O)O)c1
inactive: Potency [1] | Potency [2] | Potency [4] | Potency [5] | Potency [6] | outcome [7]

COC(=O)c1ccc(I)cc1S(=O)(=O)NC(=O)Nc1nc(C)nc(OC)n1
inactive: Potency [1] | Potency [2] | Potency [4] | Potency [5] | Potency [6] | outcome [7]

C/C=C/C=C/CO
inactive: Potency [1] | Potency [2] | Potency [4] | Potency [5] | Potency [8] | Potency [6] | outcome [7]

CCCCCCCC/C=C\CCCCCCCC(=O)OCC
inactive: Potency [1] | Potency [2] | Potency [4] | Potency [5] | Potency [8] | Potency [6] | outcome [7]

CC/C=C\CCOC(=O)CC
inactive: Potency [1] | Potency [2] | Potency [4] | Potency [5] | Potency [8] | Potency [6] | outcome [7]
